According to the supplement of paper PMC10105736:

System: cpb
Assay: MAPPIT interaction score (arbitrary units); higher = stronger binary interaction signal, active = hit call of the paper
Conditions: MAPPIT configuration: N-C; pair source set: Lit-BM-16;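 active = MAPPIT score above the 99th percentile of random reference set scores in the same batch; inactive = at or below it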
Description: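 MAPPIT in HEK293T cells: Drosophila bait and prey ORFs (from the FlyBi ORF collection) were co-transfected in quadruplicate, with two wells stimulated by erythropoietin. Interaction-dependent JAK-STAT activation was read out with a STAT-responsive firefly luciferase reporter. Positive calls use the 99th percentile of random reference set (RRS) scores within each batch […]. Batches Dvs01 and Dvs02 used the N-N configuration and Dvs04 the N-C configuration. Pairs come from FlyBi screens, CuraGen, DPiM, Finley Y2H, Lit-BM-16, Lit-BS-16 and RRS.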
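Note: HEK293T cells with Epo stimulation, STAT-responsive firefly luciferase reporter, fold induction versus unstimulated cells divided by the larger fold induction of two negative controls lacking either bait or prey.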

cpa, sequence (chain, as listed by the source): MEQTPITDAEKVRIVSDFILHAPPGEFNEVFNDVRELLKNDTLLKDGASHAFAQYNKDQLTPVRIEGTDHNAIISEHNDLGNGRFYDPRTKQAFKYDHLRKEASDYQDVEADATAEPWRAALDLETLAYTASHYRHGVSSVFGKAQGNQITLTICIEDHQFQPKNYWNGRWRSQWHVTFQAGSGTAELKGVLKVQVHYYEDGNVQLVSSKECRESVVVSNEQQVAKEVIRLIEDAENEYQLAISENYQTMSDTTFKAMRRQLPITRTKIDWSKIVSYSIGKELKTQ

Question: How did the MAPPIT interaction score turn out when cpa was run?
Answer: 4.39 (active)

Same assay, conditions: MAPPIT configuration: N-N; pair source set: Lit-BM-16

Question: How did the MAPPIT interaction score turn out when cpa was run?
Answer: 6.04 (active)
